# Measurements reported in PubChem BioAssay AID485360 (National Center for Advancing Translational Sciences (NCATS), 2010).
# The whole screen tested about 230,000 compounds, of which about 1,500 (0.65%) were called active. Roughly 3% stayed inconclusive and do not appear here. Only a selection was taken, and actives are over-represented in it overall. Unmarked numbers belong to inactive results. Calls follow the shape of the dose curve; as a rule, active = well fitted inhibition curve with a large enough effect; inconclusive = small, poorly fitted or top-dose-only effect; inactive = no such curve, though single readings can be large or run the other way.
# Target: Lethal(3)malignant brain tumor-like protein 1 (Homo sapiens) (UniProt Q9Y468)
# Assay: qHTS Assay for the Inhibitors of L3MBTL1; also: nearly all actives have a fitted effect of over 60% in size
# Conditions: AlphaScreen L3MBTL1–H3K9me1 peptide binding; series mostly up to 57.1 µM; activity, negative = inhibition: at the top concentration
# Excerpt: The histone code is comprised of many post-translational modifications that occur mainly in histone tail peptides. The identity and location of these marks are read by a variety of histone binding proteins that are emerging as important regulators of cellular differentiation and development and are increasingly being implicated in numerous disease states. Small molecule probes that disrupt the interaction between histone binding proteins and chromatin would enable a systematic chemical biology study of proteins that read the histone code and could potentially reveal new targets for drug discovery. However, no such small molecules are known. This dearth of quality molecular probes can largely be attributed to the novelty of the target class and the lack of screening assays. This proposal details the development of the first high-throughput screening assay for the discovery of inhibitors of methyl-lysine binding proteins and how it can be be used to initiate a full-scale discovery effort for antagonists of histone binding proteins. Specifically, this work focuses on an AlphaScreen(tm)-based HTS assay for Malignant Brain Tumor (MBT) domain-containing proteins, which bind to the lower methylation states of lysine residues present in histone tail peptides.
# To each well, 2 uL of L3MBTL1 protein (final 50 nM) and 1 uL biotinylated histone peptide monomethylated at Lys9 [b-AHA-H3(1-15)K9me1] (final 75 nM) was added using a nanoliter dispenser. Formation of a protein-peptide complex proceeded at room temperature for 30 min. A Kalypsys pin-tool was employed to transfer 23 nL of library compound solution in DMSO to each well. Cefsulodin, found in a pilot screen of the LOPAC library to be a weak inhibitor of L3MBTL1 binding, was used as an intraplate control with a 16-point titration in duplicate. Following a 30 min incubation of the protein-peptide complex with compounds at room temperature, a mixture of 40 ug/mL each streptavidin-coated donor and nickel chelate acceptor AlphaScreen beads (final 10 ug/mL) was added in a 1 uL dispense for a final volume of 4 uL. Plates were incubated, protected from the light for 30 min at room temperature. Microplates were then be read on an EnVision multilabel plate reader using the 1,536 plate HTS AlphaScreen aperture (excitation time 80 ms, measurement time 240 ms).
# % is scaled to controls: 0 for no effect and ±100 for the full control effect; potency is read from the fitted curve at half-maximal effect.
# Chain of Lethal(3)malignant brain tumor-like protein 1 (Homo sapiens) (Q9Y468 whole entry, looked up): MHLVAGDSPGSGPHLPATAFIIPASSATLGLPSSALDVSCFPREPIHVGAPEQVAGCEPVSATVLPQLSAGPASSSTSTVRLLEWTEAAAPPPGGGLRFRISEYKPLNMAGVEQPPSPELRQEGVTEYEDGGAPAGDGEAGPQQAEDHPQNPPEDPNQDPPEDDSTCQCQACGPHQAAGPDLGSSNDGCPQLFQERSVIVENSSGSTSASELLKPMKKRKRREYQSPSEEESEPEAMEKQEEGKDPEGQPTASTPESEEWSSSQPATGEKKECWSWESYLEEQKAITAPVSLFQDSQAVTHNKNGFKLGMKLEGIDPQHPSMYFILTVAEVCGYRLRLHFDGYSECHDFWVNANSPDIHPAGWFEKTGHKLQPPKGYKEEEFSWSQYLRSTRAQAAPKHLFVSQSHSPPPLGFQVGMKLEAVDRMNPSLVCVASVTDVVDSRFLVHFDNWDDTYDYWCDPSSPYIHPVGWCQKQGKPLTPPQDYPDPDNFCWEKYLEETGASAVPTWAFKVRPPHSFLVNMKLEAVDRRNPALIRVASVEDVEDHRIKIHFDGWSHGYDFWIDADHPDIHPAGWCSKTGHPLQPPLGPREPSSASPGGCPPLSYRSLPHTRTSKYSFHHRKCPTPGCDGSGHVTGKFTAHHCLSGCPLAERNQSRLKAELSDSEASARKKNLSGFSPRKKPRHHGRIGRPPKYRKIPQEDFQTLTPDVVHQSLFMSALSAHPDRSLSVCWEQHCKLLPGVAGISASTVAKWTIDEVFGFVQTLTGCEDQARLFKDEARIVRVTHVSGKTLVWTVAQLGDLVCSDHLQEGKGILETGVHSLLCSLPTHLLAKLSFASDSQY
SMILES,"activity, negative = inhibition",Potency
CC(OC(=O)c1ccc(S(=O)(=O)N2CCOCC2)cc1)c1ccccc1 (stereo unspecified),11.6%,
CCOc1ccc(S(=O)(=O)Nc2cccc(C(=O)NCC3(N4CCCCC4)CCCCC3)c2)cc1,-7.83%,
COc1ccc(/C=N/Nc2nc3ccccc3c(=O)[nH]2)cc1,4.78%,
Cc1ccc(/C=C/C(=O)Nc2ccc([N+](=O)[O-])c(NC(=O)/C=C/c3ccc(C)o3)c2)o1,,22.4 µM (active)
CSC1=N/C(=C\C=C\c2cccs2)C(=O)S1,,20 µM (active)
Oc1ccc(/C=N/Nc2nc(-c3ccccc3F)nc3ccccc23)c(O)c1,-26.6%,
COc1ccc(C(=O)COC(=O)C(O)c2ccccc2)c(OC)c1 (stereo unspecified),-0.868%,
Oc1ccc(N=Cc2sc3ccccc3c2Cl)cc1,,31.6 µM (active)
Cc1ccc(-c2nnc(-c3ccc(NC(=O)c4cccs4)cc3)o2)cc1,1.12%,
O=C(COC(=O)C1CCCO1)Nc1nc(-c2ccc(F)cc2)cs1 (stereo unspecified),5.76%,
O=C(Nc1ccc(NC(=O)c2cccs2)cn1)c1ccco1,-4.02%,
Cc1nc2ccccc2nc1N/N=C/c1ccc(O)cc1O,,14.1 µM (active)
O=c1cc(N2CCN(Cc3ccccc3)CC2)c(-c2ccccc2)n[nH]1,-2.53%,
CCCCCC(=O)N1CCN(S(=O)(=O)c2ccc3c(c2)OCCCO3)CC1,4.12%,
C[C@H](NC(=O)c1nc[nH]c1C(=O)NCC(=O)OC(C)(C)C)c1ccccc1,39.2%,
Cc1cccc(-n2ncc3c(=O)[nH]c(SCC(=O)Nc4cc(C)on4)nc32)c1,-3.55%,
CN(C)c1ccc(Nc2c3c4c(cccc4n(C)c2=O)C(=O)c2ccccc2-3)cc1,,7.94 µM (active)
CCCNC(=O)CCn1cc(-c2ccc(OC)cc2)nc1CCN,-8.13%,
COc1cc(CN2CCC(C(N)=O)CC2)ccc1OCc1ccccc1,9.88%,
CN(C)C(=O)CCc1ccc2c3c([nH]c2c1)[C@]1(C)[C@@H](C(=O)N2CCCCC2)C[C@H](CC(=O)NCCC2=CCCCC2)C(=O)N1CC3,-2.71%,
Cc1ccc(S(=O)(=O)NC[C@H]2O[C@@H](n3cnc4c(N)ncnc43)[C@H](O)[C@@H]2O)s1,2.48%,
Cc1sc2ncnc(N3CCC(C(=O)NNC(=O)c4ccc(F)cc4)CC3)c2c1C,4.79%,
Cc1nc2sc(C(c3ccco3)N3CCOCC3)c(O)n2n1 (stereo unspecified),-0.458%,
COc1ccc(Cc2nnc(NC(=O)c3ccc(OC)cc3OC)s2)cc1,1.66% [at 2.29 µM],
CC[C@@]1(C(=O)OC)N[C@H](CN(C)C(C)=O)[C@@H]2C(=O)N(C)C(=O)[C@@H]21,-2.06%,
CN(CC(=O)NC1CCN(Cc2ccccc2)CC1)S(=O)(=O)c1ccc(Cl)s1,-0.592%,
